Reference: PubChem BioAssay (NCATS)
Results filed as inconclusive are left out. Where a call stands in place of a potency, no number is given. Values without a mark were called inactive. Calls of active or inactive are those of the source. Unless noted, calls come from the whole dose curve.

How the values were obtained:
[1] = qHTS for Inhibitors of the Functional Ribonucleoprotein Complex (vRNP) of Lassa (LASV) Arenavirus: LASV Primary Screen - GLuc reporter signal (AID 1347082; calls by dose curve; tested in HEK293 reporter line; note: series mostly up to about 57 µM; nearly all actives have a fitted effect of over 60% in size)
[2] = qHTS for Inhibitors of the Functional Ribonucleoprotein Complex (vRNP) of Lassa (LASV) Arenavirus: Viability assay - alamar blue signal for LASV Primary Screen (AID 1347083; calls by dose curve; tested in HEK293 reporter line; note: nearly all actives have a fitted effect of over 80% in size; note: potency is the fitted concentration of half-maximal effect; for activity change, negative = reduced viability: series mostly up to about 57 µM)
[3] = qHTS for Inhibitors of the Functional Ribonucleoprotein Complex (vRNP) of Lymphocytic Choriomeningitis Arenaviruses (LCMV): Viability assay - alamar blue signal for LCMV Primary Screen (AID 1347085; calls by dose curve; tested in HEK293 reporter line; note: series mostly up to about 57 µM; nearly all actives have a fitted effect of over 80% in size)
[4] = target: Nucleoprotein (Lymphocytic choriomeningitis virus (strain Armstrong)) (UniProt P09992); assay: qHTS for Inhibitors of the Functional Ribonucleoprotein Complex (vRNP) of Lymphocytic Choriomeningitis Arenaviruses (LCMV): LCMV Primary Screen - GLuc reporter signal (AID 1347086); note: series mostly up to about 57 µM; nearly all actives have a fitted effect of over 70% in size
Sequence of Nucleoprotein (Lymphocytic choriomeningitis virus (strain Armstrong)) (P09992 whole entry, looked up): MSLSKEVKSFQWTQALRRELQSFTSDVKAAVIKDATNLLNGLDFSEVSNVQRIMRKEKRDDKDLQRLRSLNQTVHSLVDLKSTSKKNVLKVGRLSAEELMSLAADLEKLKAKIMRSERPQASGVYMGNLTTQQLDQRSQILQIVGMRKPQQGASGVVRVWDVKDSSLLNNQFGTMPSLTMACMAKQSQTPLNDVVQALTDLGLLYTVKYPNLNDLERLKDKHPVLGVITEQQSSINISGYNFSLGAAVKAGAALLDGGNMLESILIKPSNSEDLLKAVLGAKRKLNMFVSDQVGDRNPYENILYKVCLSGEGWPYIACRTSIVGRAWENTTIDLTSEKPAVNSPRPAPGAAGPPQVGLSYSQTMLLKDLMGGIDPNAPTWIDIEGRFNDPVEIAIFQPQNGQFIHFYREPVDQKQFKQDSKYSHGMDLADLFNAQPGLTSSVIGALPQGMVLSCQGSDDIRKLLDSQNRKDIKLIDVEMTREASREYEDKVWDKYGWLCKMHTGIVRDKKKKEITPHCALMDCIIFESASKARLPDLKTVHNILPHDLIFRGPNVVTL

| SMILES | Potency [1] | Potency [2] | Potency [3] | Potency [4] | activity change, negative = inhibition [1] | activity change, negative = reduced viability [2] | activity change, negative = lower viability [3] | activity change, negative = inhibition [4] |
| --- | --- | --- | --- | --- | --- | --- | --- | --- |
| O=C(O)CCC(=O)O | inactive | inactive | inactive | inactive |  |  |  |  |
| COc1ccc(C2CNC(=O)C2)cc1OC1CCCC1 (stereo not given) | inactive | inactive | inactive | inactive |  |  |  |  |
| C[N+](C)(CCOc1ccccc1)Cc1cccs1 | inactive | inactive | inactive | inactive |  |  |  |  |
| CC(C(=O)O)c1cccc(Oc2ccccc2)c1 (stereo not given) | inactive | inactive | inactive | inactive |  |  |  |  |
| O=C(O)CCCCC(=O)O | inactive | inactive | inactive | inactive |  |  |  |  |
| COCCc1ccccn1 | inactive | inactive | inactive | inactive |  |  |  |  |
| CCN(CC)CCNC(=O)COc1ccc(OC)cc1 | inactive | inactive | inactive | inactive |  |  |  |  |
| CN1N=C(C(N)=O)CCC1=O | inactive | inactive | inactive | inactive |  |  |  |  |
| Oc1cccc(O)c1 | inactive | inactive | inactive | inactive |  |  |  |  |
| CC(C)Cn1cnc2c(N)nc3ccccc3c21 | inactive | inactive | inactive | inactive |  |  |  |  |
| CC(=O)Oc1cccc(O)c1 | inactive | inactive | inactive | inactive |  |  |  |  |
| O=C(O)CSCC(=O)NC1CCSC1=O (stereo not given) | inactive | inactive | inactive | inactive |  |  |  |  |
| Nc1nc(N)c(-c2ccccc2)s1 | inactive | inactive | inactive | inactive |  |  |  |  |
| COc1ccc2c(c1)c(CC(=O)OC/C=C(\C)CC/C=C(\C)CCC=C(C)C)c(C)n2C(=O)c1ccc(Cl)cc1 | inactive | inactive | inactive | inactive |  |  |  |  |
| COc1ccccc1N1CCN(CCCCNC(=O)c2ccc(-c3ccc(C(C)=O)cc3)cc2)CC1 | inactive | inactive | inactive | inactive |  |  |  |  |
| Cc1cc(C)c(NC(=O)CN(CC(=O)O)CC(=O)O)c(C)c1Br | inactive | inactive | inactive | inactive |  |  |  |  |
| O=C(NC(Cc1cc(=O)[nH]c2ccccc12)C(=O)O)c1ccc(Cl)cc1 (stereo not given) | inactive | inactive | inactive | inactive |  |  |  |  |
| CN(C)CCN1CCN(c2cccc(Cl)c2)C1=O | inactive | inactive | inactive | inactive |  |  |  |  |
| O=c1c(-c2ccc(O)cc2)coc2cc(O)cc(O)c12 | inactive | inactive | inactive | inactive |  |  |  |  |
| COc1cc(C(=O)N2CCOCC2)cc(OC)c1OC | inactive | inactive | inactive | inactive |  |  |  |  |

| SMILES | Potency [1] | Potency [2] | Potency [3] | Potency [4] | activity change, negative = inhibition [1] | activity change, negative = reduced viability [2] | activity change, negative = lower viability [3] | activity change, negative = inhibition [4] |
| --- | --- | --- | --- | --- | --- | --- | --- | --- |
| Cc1oc(=O)oc1COC(=O)[C@@H]1N2C(=O)[C@@H](NC(=O)[C@H](N)c3ccccc3)[C@H]2SC1(C)C | inactive | inactive | inactive | inactive |  |  |  |  |
| CN=C(NC#N)NCCSCc1csc(N=C(N)N)n1 | inactive | inactive | inactive | inactive |  |  |  |  |
| CC(=O)Oc1cccc2c1C(=O)c1c(OC(C)=O)cc(C(=O)O)cc1C2=O | inactive | inactive | inactive | inactive |  |  |  |  |
| CC(C)C(=O)c1c(C(C)C)nn2ccccc12 | inactive | inactive | inactive | inactive |  |  |  |  |
| CCOC(=O)c1ccc(O)c(O)c1 | inactive | inactive | inactive | inactive |  |  |  |  |
| COC(=O)N/N=C/c1c[n+]([O-])c2ccccc2[n+]1[O-] | inactive | inactive | inactive | inactive |  |  |  |  |
| CCCC(=O)Nc1ccc(O)c(C(C)=O)c1 | inactive | inactive | inactive | inactive |  |  |  |  |
| CC(C)C(=O)Nc1cccc(C(F)(F)F)c1 | inactive | inactive | inactive | inactive |  |  |  |  |
| Cc1nnc(NS(=O)(=O)c2ccc(N)cc2)s1 | inactive | inactive | inactive | inactive |  |  |  |  |
| CCOc1cc(OCC)c(C(=O)CCC(=O)O)cc1OCC | inactive | inactive | inactive | inactive |  |  |  |  |
| CCN(CC)CCNC(=O)c1cc(S(C)(=O)=O)ccc1OC | inactive | inactive | inactive | inactive |  |  |  |  |
| CCCCCCCCCCCCCCCC(=O)NCCO | inactive | inactive | inactive | inactive |  |  |  |  |
| COc1ccc(/C=N/NC(=O)c2ccncc2)cc1OC | inactive | inactive | inactive | inactive |  |  |  |  |
| COc1ccnc(CS(=O)c2nc3ccc(OC(F)F)cc3[nH]2)c1OC (stereo not given) | inactive | inactive | inactive | inactive |  |  |  |  |
| CC[N+](CC)(CC)CCOc1cccc(OCC[N+](CC)(CC)CC)c1OCC[N+](CC)(CC)CC | inactive | inactive | inactive | inactive |  |  |  |  |
| COc1ccc(C(=O)c2ccccc2)c(O)c1 | inactive | inactive | inactive | inactive |  |  |  |  |
| CCCCCCCC(=O)[O-].CCCCCCCC(=O)[O-].[Zn+2] | inactive | inactive | inactive | inactive |  |  |  |  |
| Cc1cc(=O)n(-c2ccccc2)n1C | inactive | inactive | inactive | inactive |  |  |  |  |
| CN1CC(=O)NC1=N | inactive | inactive | inactive | inactive |  |  |  |  |
| CN1C(C)(C)CCCC1(C)C | inactive | inactive | inactive | inactive |  |  |  |  |

| SMILES | Potency [1] | Potency [2] | Potency [3] | Potency [4] | activity change, negative = inhibition [1] | activity change, negative = reduced viability [2] | activity change, negative = lower viability [3] | activity change, negative = inhibition [4] |
| --- | --- | --- | --- | --- | --- | --- | --- | --- |
| COc1ccc2cc1Oc1cc3c(cc1OC)CC[N+](C)(C)[C@H]3Cc1ccc(cc1)Oc1c(OC)c(OC)cc3c1[C@@H](C2)[N+](C)(C)CC3 | inactive | inactive | inactive | inactive |  |  |  |  |
| c1ccc(-c2nc[nH]c2-c2ccccc2)cc1 | inactive | inactive | inactive | inactive |  |  |  |  |
| OC[C@H]1O[C@H](O[C@]2(CCl)O[C@H](CCl)[C@@H](O)[C@@H]2O)[C@H](O)[C@@H](O)[C@H]1Cl | inactive | inactive | inactive | inactive |  |  |  |  |
| NS(=O)(=O)c1cc(Cl)c(Cl)c(S(N)(=O)=O)c1 | inactive | inactive | inactive | inactive |  |  |  |  |
| Cc1ccc(C(C)C)cc2c(C)ccc1-2 | inactive | inactive | inactive | inactive |  |  |  |  |
| NCCCCCC(=O)O | inactive | inactive | inactive | inactive |  |  |  |  |
| CCOC(=O)Oc1ccc(CCNC(=O)[C@H](CCSC)NC(C)=O)cc1OC(=O)OCC | inactive | inactive | inactive | inactive |  |  |  |  |
| NC(N)=NC(=O)Cc1c(Cl)cccc1Cl | inactive | inactive | inactive | inactive |  |  |  |  |
| O=C1CC[C@H](C(=O)N2CCCCC2)N1 | inactive | inactive | inactive | inactive |  |  |  |  |
| COc1ccc(/C(C)=C/C(=O)O)c(OC)c1 | inactive | inactive | inactive | inactive |  |  |  |  |
| CN(c1nccc(=O)[nH]1)C1CCN(c2nc3ccccc3n2Cc2ccc(F)cc2)CC1 | inactive | 30.6 µM (active) | inactive | inactive |  |  |  |  |
| CCCCCCCCCCCCCCCCCCO | inactive | inactive | inactive | inactive |  |  |  |  |
| Nc1ncnc2c1ncn2Cc1c(F)cccc1Cl | inactive | inactive | inactive | inactive |  |  |  |  |
| OCCOCCN1CCN(C2=Nc3ccccc3Sc3ccccc32)CC1 | inactive | inactive | inactive | inactive |  |  |  |  |
| Cc1c(NC(=O)c2cccnc2)c(=O)n(-c2ccccc2)n1C | inactive | inactive | inactive | inactive |  |  |  |  |
| Cc1c[nH]c2ccccc12 | inactive | inactive | inactive | inactive |  |  |  |  |
| CC(=O)CC(c1ccccc1)c1c(O)c2ccccc2oc1=O (stereo not given) | inactive | inactive | inactive | inactive |  |  |  |  |
| CCCCCCCCCCOc1cc2c(=O)c(C(=O)OCC)c[nH]c2cc1OCC |  |  |  |  | -8.32% [at 5.82 µM] | 1.68% [at 5.82 µM] | 5.24% [at 5.82 µM] | 13.4% [at 5.82 µM] |
| CC1(C)O[C@H]2CC(=O)OC[C@]23[C@H]2CC[C@@]4(C)[C@H](c5ccoc5)OC(=O)[C@H]5O[C@]54[C@]2(C)C(=O)C[C@@H]13 | inactive | inactive | inactive | inactive |  |  |  |  |
| O=C(O)CCCCCCCC(=O)O | inactive | inactive | inactive | inactive |  |  |  |  |
